33 compounds from PubChem BioAssay (NCATS) can be followed below.

The target of assay [1] is Mitogen-activated protein kinase 10 (Mus musculus) (UniProt Q61831). Briefly: JNK3 AlphaScreen Assay (AID 530; active means well fitted curve in either direction with a large enough effect, not every such curve was filed as active;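 further: kinase came from lysate of stimulated human HepG2 cells; signal reports phosphorylation of biotinylated GST-cJun 1-79 at Ser73 with 10 µM ATP; series mostly up to about 57 µM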). In outline: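 HepG2 lysate (IL-1b/TNFa pre-activated) + biotin-GST-cJun 1-79 + anti-pSer73 cJun; cpd titration, 15 min RT; ATP 10 uM start; Tris pH 7.6, MgCl2, DTT, vanadate; beads in EDTA buffer; AlphaScreen.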
On the technique in general: Alpha assays give light when donor and acceptor beads are brought close together.

Assay [2] deals with Cytochrome P450 3A4 (Homo sapiens) (UniProt P08684). Put plainly: qHTS Assay for Activators of Cytochrome P450 3A4 (AID 885). Further: nearly all actives have a fitted effect of over 65% in size. The procedure, abridged:
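Luminescent readout of luciferin formed from 25 uM Luciferin-PPXE (KM level) by 20 nM CYP3A4 in 200 mM KPO4, with 60 min NADPH-driven reaction at room temperature after 10 min compound exposure. Ketoconazole (57 uM) defined 100% inhibition.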
(qHTS replaces the single test concentration by a dilution series.)

Assay [3] addresses Calcium and integrin-binding protein 1 (Homo sapiens) (UniProt Q99828). Put plainly: Primary qHTS for Identification of Calcium Integrin Binding Protein 1 (CIB1) Competitor (AID 1508620).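 Further: GST tagged CIB1 binding a fluorescein labelled alphaIIb integrin peptide tracer; top concentration of the series differs between compounds.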 In outline:
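Fluorescence polarization competition: GST-tagged CIB1 (1 uM final) preincubated with compound 15 min at room temperature, then FITC-labelled alphaIIb peptide (100 nM final) added. After 15 min at room temperature, polarization read at Ex 480/Em 540.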

Assay [4] addresses Cytochrome P450 3A4 (Homo sapiens) (UniProt P08684). Briefly: qHTS Assay for Inhibitors and Substrates of Cytochrome P450 3A4 (AID 884). Further: potency means the concentration at half of the fitted maximal effect; nearly all actives have a fitted effect of over 50% in size. In outline: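 Luminescent readout of luciferin produced by CYP3A4 (20 nM) dealkylation of Luciferin-PPXE, 25 uM (its KM). NADPH-driven reaction ran 60 min at RT after 10 min compound preincubation; data scaled to 57 uM ketoconazole as 100% inhibition.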

A short description of assay [5]: qHTS for Inhibitors of the vitamin D receptor (VDR): Hit Validation using a Texas Red Assay (AID 602201). In outline:
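Fluorescence polarization with 1.5 uM VDR-LBD, LG19078 and 7 nM Texas Red (final). After 2 hours at ambient temperature, read at Ex 595 nm/Em 615 nm.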

Results filed as inconclusive are left out. Entries that show only a call come without a potency. The source made the active and inactive calls. Unless noted, the call rests on the fitted dose curve; in most records, active means well fitted curve in the direction sought with a large enough effect; inconclusive means small, poorly fitted or top-dose-only effect, or another doubt; inactive means no such curve, though single readings can be large; an effect the other way counts as inactive or inconclusive.

Cytochrome P450 3A4 (Homo sapiens), sequence (P08684 whole entry, looked up): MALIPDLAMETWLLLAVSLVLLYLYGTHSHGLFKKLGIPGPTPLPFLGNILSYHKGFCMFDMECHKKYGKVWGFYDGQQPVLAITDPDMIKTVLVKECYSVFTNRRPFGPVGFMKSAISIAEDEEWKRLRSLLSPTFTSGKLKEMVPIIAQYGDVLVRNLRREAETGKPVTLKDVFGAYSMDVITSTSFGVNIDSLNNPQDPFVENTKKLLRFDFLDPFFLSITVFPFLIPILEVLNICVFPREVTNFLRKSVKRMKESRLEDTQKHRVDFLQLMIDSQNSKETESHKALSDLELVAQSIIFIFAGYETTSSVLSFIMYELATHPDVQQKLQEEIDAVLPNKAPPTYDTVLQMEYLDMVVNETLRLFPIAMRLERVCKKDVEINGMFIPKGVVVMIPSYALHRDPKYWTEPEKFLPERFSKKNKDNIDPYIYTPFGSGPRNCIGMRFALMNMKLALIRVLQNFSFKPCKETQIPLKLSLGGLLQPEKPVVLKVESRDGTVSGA
Calcium and integrin-binding protein 1 (Homo sapiens), sequence (Q99828 whole entry, looked up): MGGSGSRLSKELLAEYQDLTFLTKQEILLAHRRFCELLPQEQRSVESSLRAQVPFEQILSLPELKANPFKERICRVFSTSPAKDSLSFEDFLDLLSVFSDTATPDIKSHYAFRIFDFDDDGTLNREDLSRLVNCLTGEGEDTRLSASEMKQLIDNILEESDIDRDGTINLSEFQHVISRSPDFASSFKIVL

In the case of `CCCn1c(C)nc2c(NC3CCN(Cc4ccccc4)C3)nc(C)nc21` (centres undefined), the result in assay [1] was inactive. For the same compound, the Potency result in assay [2] and in assay [3] was “inactive” throughout.

For `CCCn1c(-c2ccc(F)cc2)nc2c(NCCCN(CCO)CCO)nc(C)nc21`, in assay [1], the compound was called inactive. Besides, the Potency entry in assay [2] and in assay [3] was “inactive” throughout.

In the case of `CCCn1c(C)nc2c(NCCCCN(CC)CC)nc(C)nc21`, the compound was called inactive in assay [1]. Besides, the Potency result in assay [2] and in assay [3] was “inactive” in each case.

For the compound `COCCN(CCOC)c1nc(C)nc2c1nc(-c1ccccc1)n2CCCN(C)C`, in assay [1], the compound was classed as inactive. Also, the Potency entry in assay [2] and in assay [3] was “inactive” in each case.

On to `Cc1nc(NC2CCCCC2)c2nc(-c3ccccc3)n(CCCN3CCCCC3C)c2n1` (centres undefined), for which the compound was classed as inactive in assay [1]. The Potency result in assay [2] and in assay [3] was “inactive” in each case.

Take `Cc1nc(N2CCOCC2)c2nc(-c3ccccc3)n(CCN3CCCC3)c2n1`: the result in assay [1] was inactive. The Potency result in assay [2] and in assay [3] was “inactive” in each case.

As for `COCCN(CCOC)c1nc(C)nc2c1nc(-c1ccccc1)n2CCN(C)C`, the call in assay [1] was inactive. Moreover, the Potency result in assay [2] and in assay [3] was “inactive” each time.

On to `CCCn1c(-c2ccc(F)cc2)nc2c(NCC3CCN(C)CC3)nc(C)nc21`, for which the compound was called inactive in assay [1]. Also, the Potency result in assay [2] and in assay [3] was “inactive” each time.

With `CCCn1c(-c2ccc(F)cc2)nc2c(N3CCC(N(C)C)C3)nc(C)nc21` (centres undefined), the compound was called inactive in assay [1]. The Potency entry in assay [2] and in assay [3] was “inactive” throughout.

Consider `CCCCNc1nc(C)nc2c1nc(-c1ccccc1)n2CC1CCN(C)CC1`, for which the outcome in assay [1] was inactive. In addition, the Potency entry in assay [2] and in assay [3] was “inactive” each time.

For `Cc1nc(N2CCOCC2)c2nc(-c3ccccc3)n(CC(C)(C)CN(C)C)c2n1`, the call in assay [1] was inactive. Besides, the Potency result in assay [2] and in assay [3] was “inactive” each time.

Turning to `Cc1nc(NC2CCCCC2)c2nc(-c3ccccc3)n(CCN3CCCC3)c2n1`, the outcome in assay [1] was inactive. In addition, the Potency entry in assay [2] and in assay [3] was “inactive” each time.

Consider `CCN(CC)CCCC(C)n1c(-c2ccccc2)nc2c(N(CCOC)CCOC)nc(C)nc21` (centres undefined), for which the compound was called inactive in assay [1]. In addition, the Potency entry in assay [2] and in assay [3] was “inactive” in each case.

`CCCCNc1nc(C)nc2c1nc(-c1ccccc1)n2CCCN(C)C`: the compound was called inactive in assay [1]. Also, the Potency entry in assay [2] and in assay [3] was “inactive” in each case.

Take `CCCn1c(-c2ccc(F)cc2)nc2c(NCCCCN(C)C)nc(C)nc21`: the compound was called inactive in assay [1]. In addition, the Potency result in assay [2] and in assay [3] was “inactive” each time.

Consider `CCN(CC)CCn1c(-c2ccccc2)nc2c(NCCOC)nc(C)nc21`, for which the call in assay [1] was inactive. Further, the Potency entry in assay [2] and in assay [3] was “inactive” throughout.

`CCCn1c(-c2ccc(F)cc2)nc2c(NCCN(C(C)C)C(C)C)nc(C)nc21`: the outcome in assay [1] was inactive. The Potency entry in assay [2] and in assay [3] was “inactive” in each case.

With `CCCCNc1nc(C)nc2c1nc(-c1ccccc1)n2CCCN(CC)CC`, the compound was called inactive in assay [1]. Besides, the Potency entry in assay [2] and in assay [3] was “inactive” each time.

Take `CCCn1c(-c2ccc(F)cc2)nc2c(N(C)CCN(C)C)nc(C)nc21`: the outcome in assay [1] was inactive. The Potency entry in assay [2] and in assay [3] was “inactive” throughout.

For the compound `COCCNc1nc(C)nc2c1nc(-c1ccccc1)n2CCN1CCCC1`, in assay [1], the outcome was inactive. Moreover, the Potency entry in assay [2] and in assay [3] was “inactive” in each case.

For `CCCn1c(-c2ccc(F)cc2)nc2c(NCCCN3CCOCC3)nc(C)nc21`, the outcome in assay [1] was inactive. For the same compound, the Potency in assay [4] is 5.01 µM (active). Also, the Potency result in assay [2] and in assay [3] was “inactive” throughout.

Consider `Cc1nc(NCc2ccccc2)c2nc(-c3ccccc3)n(CCN(C)C)c2n1`, for which the compound was called inactive in assay [1]. Besides, the Potency result in assay [2] and in assay [3] was “inactive” each time.

For the compound `CCCn1c(-c2ccc(F)cc2)nc2c(NC3CC4CCC(C3)N4C)nc(C)nc21` (centres undefined), the compound was called inactive in assay [1]. The Potency result in assay [2] and in assay [3] was “inactive” each time.

For `CCCn1c(C)nc2c(NCc3ccccc3)nc(C)nc21`, the result in assay [1] was inactive. Moreover, the Potency result in assay [2] and in assay [3] was “inactive” in each case.

Consider `CCCn1c(-c2ccc(F)cc2)nc2c(NCCCCN(CC)CC)nc(C)nc21`, for which, in assay [1], the compound was called inactive. Further, the Potency entry in assay [2] and in assay [3] was “inactive” throughout.

As for `Cc1nc(N2CCOCC2)c2nc(-c3ccccc3)n(CCCN3CCCCC3C)c2n1` (centres undefined), the compound was classed as inactive in assay [1]. The Potency entry in assay [2] and in assay [3] was “inactive” each time.

Consider `CCCn1c(C)nc2c(NCCN3CCOCC3)nc(C)nc21`, for which, in assay [1], the compound was called inactive. In addition, the Potency entry in assay [2] and in assay [3] was “inactive” throughout.

Turning to `CCN1CCCC1Cn1c(-c2ccccc2)nc2c(NC3CCCCC3)nc(C)nc21` (centres undefined), the outcome in assay [1] was inactive. For the same compound, the Potency entry in assay [2] and in assay [3] was “inactive” in each case.

With `CCCn1c(C)nc2c(N(CCN(C)C)Cc3ccccc3)nc(C)nc21`, in assay [1], the compound was classed as inactive. The Potency result in assay [2] and in assay [3] was “inactive” each time.

Turning to `CCN(CC)CCCC(C)n1c(-c2ccccc2)nc2c(N3CCOCC3)nc(C)nc21` (centres undefined), in assay [1], the compound was classed as inactive. The Potency entry in assay [2] and in assay [3] was “inactive” throughout.

On to `CCCn1c(-c2ccc(F)cc2)nc2c(NCCCN3CCCCC3C)nc(C)nc21` (centres undefined), for which the outcome in assay [1] was inactive. In addition, in assay [4], the Potency is 10 µM (active). Further, the Potency entry in assay [2] and in assay [3] was “inactive” throughout.

Take `CCN1CCCC1Cn1c(-c2ccccc2)nc2c(N3CCOCC3)nc(C)nc21` (centres undefined): in assay [1], the call was inactive. For the same compound, the Potency entry in assay [2] and in assay [3] was “inactive” in each case.

With `O=C(CSc1nc2ccc(S(=O)(=O)N3CCOCC3)cc2[nH]1)N1CCOCC1`, in assay [5], the Potency result is “inactive”.
